Results on 26 molecules are retold here after PubChem BioAssay (NCATS).

SMILES strings stand for the structures. Values without a mark were called inactive. Results filed as inconclusive are left out. The source made the active and inactive calls. Unless noted, the call rests on the fitted dose curve; in most records, active means well fitted curve in the direction sought with a large enough effect; inconclusive means small, poorly fitted or top-dose-only effect, or another doubt; inactive means no such curve, though single readings can be large; an effect the other way counts as inactive or inconclusive.

The nature of assay [1]: qHTS for Inhibitors of Plasmodium falciparum (DD2) proliferation (AID 504314).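 Further: parasite DNA measured by SYBR Green fluorescence after red cell lysis; plate controls were DMSO vehicle for no effect and artemisinin wells for full effect.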 Summed up:
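Fluorescence read-out (ex 485/em 535 nm) of SYBR Green-stained parasite DNA quantifies intraerythrocytic growth. Cultures at 0.3% parasitemia and 2.5% hematocrit were treated for 72 h; data normalized to DMSO and 0.29 uM artemisinin wells.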

The nature of assay [2]: qHTS for Inhibitors of Plasmodium falciparum (GB4) proliferation (AID 504315).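 Further: 0% = DMSO vehicle and -100% = 0.29 µM artemisinin control; nearly all actives have a fitted effect of over 50% in size.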 In a few lines: (§1)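 Erythrocytes infected with P. falciparum line (0.3% parasitemia, 2.5% hematocrit final) incubated with compounds 72 h at 37 °C, 5% CO2; SYBR Green lysis buffer added, fluorescence read next day. Normalized to 0.29 uM artemisinin and DMSO.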
Assay [3] is described as follows: qHTS for Inhibitors of Plasmodium falciparum (HB3) proliferation (AID 504318).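 Further: 0% = DMSO vehicle and -100% = artemisinin control; nearly all actives have a fitted effect of over 60% in size.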 In a few lines:
as §1
For orientation: In qHTS, concentration-response curves come from the screen itself.

The nature of assay [4]: qHTS for Inhibitors of Plasmodium falciparum (CP250) proliferation (AID 504320).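 Further: plate controls were DMSO vehicle for no effect and 0.29 µM artemisinin control for full effect.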 In a few lines:
as §1

The target of assay [5] is Atrial natriuretic peptide receptor 1 (Homo sapiens) (UniProt P16066). Nature of the assay: Natriuretic polypeptide receptor (hNpr1) antagonism - Pilot CMLD screen (AID 1347052; calls by dose curve;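 further: HEK293 cells with hNpr1 stimulated by hNppA peptide at 0.1 nM; cGMP level read as GloSensor luciferase luminescence after agonist stimulation; series mostly up to about 9.2 µM; on the % scale 0 is the no-effect control and ±100 the full control effect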).
Assay [6] is described as follows: qHTS for Inhibitors of Plasmodium falciparum (7G8) proliferation (AID 504316).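 Further: series mostly up to about 6.7 µM; 0% = DMSO vehicle and -100% = 0.29 µM artemisinin full kill; nearly all actives have a fitted effect of over 65% in size.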 In a few lines: as §1
Assay [7] deals with Cytochrome P450 2C9 (Homo sapiens) (UniProt P11712). The experiment in a line: qHTS Assay for Inhibitors and Substrates of Cytochrome P450 2C9 (AID 883). Further: on the % scale 0 is the no-effect control and ±100 the full control effect; nearly all actives have a fitted effect of over 60% in size. Summed up:
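10nM CYP2C9 + 100uM Luciferin-H (=KM), 25mM KPO4; cpd 10 min 37C; NADPH regen, 60 min 37C; stop/detect with P450 Glo-Buffer 20 min; luminescence. Norm. to 57uM sulphaphenazole as full inhibition.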

The target in assay [8] is Cytochrome P450 3A4 (Homo sapiens) (UniProt P08684). The experiment in a line: qHTS Assay for Activators of Cytochrome P450 3A4 (AID 885). Further: nearly all actives have a fitted effect of over 65% in size. In a few lines: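 Quantitative HTS format: compounds preincubated with 20nM human CYP3A4 and Luciferin-PPXE substrate at KM, reaction started by NADPH regeneration, stopped after 60 min, luciferase luminescence read 20 min later.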
Assay [9] deals with Cytochrome P450 2D6 (Homo sapiens) (UniProt P10635). Nature of the assay: qHTS Assay for Inhibitors and Substrates of Cytochrome P450 2D6 (AID 891). Further: potency means the concentration at half of the fitted maximal effect; nearly all actives have a fitted effect of over 60% in size. Summed up: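 Human CYP2D6 (5 nM) with 30 uM Luciferin-ME EGE (at Km) in 100 mM KPO4, compound preincubated 10 min, then NADPH regeneration system for 60 min at room temperature. Luciferin read by luminescence; normalized to 1.43 uM quinidine.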

The target of assay [10] is Cytochrome P450 2C19 (Homo sapiens) (UniProt P33261). The experiment in a line: qHTS Assay for Inhibitors and Substrates of Cytochrome P450 2C19 (AID 899). Further: potency means the concentration at half of the fitted maximal effect; nearly all actives have a fitted effect of over 60% in size. Summed up:
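Luminescent read-out of luciferin formed from Luciferin-H EGE (10uM, equal to KM). Enzyme 5nM in 50mM KPO4; compound added, 10 min at 37C, then NADPH regenerating system for 60 min at 37C. Full inhibition defined by 57uM ketoconazole.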

Atrial natriuretic peptide receptor 1 (Homo sapiens), sequence (P16066 whole entry, looked up): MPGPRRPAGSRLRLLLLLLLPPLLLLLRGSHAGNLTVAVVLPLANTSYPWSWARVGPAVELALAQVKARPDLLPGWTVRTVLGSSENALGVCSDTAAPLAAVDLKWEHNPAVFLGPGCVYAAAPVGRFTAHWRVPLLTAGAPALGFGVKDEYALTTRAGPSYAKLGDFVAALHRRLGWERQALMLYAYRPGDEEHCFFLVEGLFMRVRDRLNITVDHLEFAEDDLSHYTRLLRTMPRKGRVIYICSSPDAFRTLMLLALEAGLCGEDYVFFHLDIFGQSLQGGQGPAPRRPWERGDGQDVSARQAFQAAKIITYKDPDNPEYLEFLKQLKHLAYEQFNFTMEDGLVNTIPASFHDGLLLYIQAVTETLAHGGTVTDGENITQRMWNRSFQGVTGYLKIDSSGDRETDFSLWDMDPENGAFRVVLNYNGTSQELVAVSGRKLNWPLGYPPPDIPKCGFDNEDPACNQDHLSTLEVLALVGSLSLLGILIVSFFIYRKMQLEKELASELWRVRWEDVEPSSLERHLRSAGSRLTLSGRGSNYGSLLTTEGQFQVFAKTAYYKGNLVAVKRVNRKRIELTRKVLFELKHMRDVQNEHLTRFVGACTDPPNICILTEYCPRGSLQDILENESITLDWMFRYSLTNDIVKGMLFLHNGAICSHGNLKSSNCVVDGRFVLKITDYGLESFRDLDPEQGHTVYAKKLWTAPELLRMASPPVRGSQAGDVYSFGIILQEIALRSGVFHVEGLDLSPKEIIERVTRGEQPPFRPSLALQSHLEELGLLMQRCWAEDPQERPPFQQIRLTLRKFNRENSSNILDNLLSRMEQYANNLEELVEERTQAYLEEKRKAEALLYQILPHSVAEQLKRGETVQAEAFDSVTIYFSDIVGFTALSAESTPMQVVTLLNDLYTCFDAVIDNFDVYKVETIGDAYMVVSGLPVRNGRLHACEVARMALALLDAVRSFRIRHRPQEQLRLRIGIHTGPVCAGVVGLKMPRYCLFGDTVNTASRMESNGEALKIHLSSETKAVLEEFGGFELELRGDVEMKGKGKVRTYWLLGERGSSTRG
Cytochrome P450 2C9 (Homo sapiens), sequence (P11712 whole entry, looked up): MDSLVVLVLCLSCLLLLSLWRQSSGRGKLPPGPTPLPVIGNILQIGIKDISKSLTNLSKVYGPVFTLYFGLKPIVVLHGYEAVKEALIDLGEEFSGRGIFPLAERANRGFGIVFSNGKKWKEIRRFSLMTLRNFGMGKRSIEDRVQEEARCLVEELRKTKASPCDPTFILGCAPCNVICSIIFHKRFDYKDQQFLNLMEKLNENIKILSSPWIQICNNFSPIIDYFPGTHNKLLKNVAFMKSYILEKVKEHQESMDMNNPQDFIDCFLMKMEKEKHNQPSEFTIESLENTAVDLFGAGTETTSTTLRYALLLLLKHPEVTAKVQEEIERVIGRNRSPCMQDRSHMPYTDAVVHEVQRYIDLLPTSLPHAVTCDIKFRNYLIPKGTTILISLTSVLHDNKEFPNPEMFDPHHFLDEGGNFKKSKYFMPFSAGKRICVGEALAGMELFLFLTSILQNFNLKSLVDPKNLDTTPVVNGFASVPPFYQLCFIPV
Cytochrome P450 2D6 (Homo sapiens), sequence (P10635 whole entry, looked up): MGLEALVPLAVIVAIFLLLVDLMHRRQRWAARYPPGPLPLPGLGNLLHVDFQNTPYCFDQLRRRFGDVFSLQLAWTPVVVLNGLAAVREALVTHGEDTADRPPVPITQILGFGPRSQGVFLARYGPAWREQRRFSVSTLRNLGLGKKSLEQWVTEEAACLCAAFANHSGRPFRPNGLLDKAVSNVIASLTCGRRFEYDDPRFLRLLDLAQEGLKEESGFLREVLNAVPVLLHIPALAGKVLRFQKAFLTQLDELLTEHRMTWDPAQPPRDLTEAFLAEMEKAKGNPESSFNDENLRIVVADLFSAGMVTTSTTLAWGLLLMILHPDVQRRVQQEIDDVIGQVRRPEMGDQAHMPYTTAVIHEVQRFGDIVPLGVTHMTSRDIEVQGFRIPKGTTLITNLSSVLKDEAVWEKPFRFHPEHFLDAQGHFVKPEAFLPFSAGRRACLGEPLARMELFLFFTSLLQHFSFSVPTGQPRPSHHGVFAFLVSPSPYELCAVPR
Cytochrome P450 3A4 (Homo sapiens), sequence (P08684 whole entry, looked up): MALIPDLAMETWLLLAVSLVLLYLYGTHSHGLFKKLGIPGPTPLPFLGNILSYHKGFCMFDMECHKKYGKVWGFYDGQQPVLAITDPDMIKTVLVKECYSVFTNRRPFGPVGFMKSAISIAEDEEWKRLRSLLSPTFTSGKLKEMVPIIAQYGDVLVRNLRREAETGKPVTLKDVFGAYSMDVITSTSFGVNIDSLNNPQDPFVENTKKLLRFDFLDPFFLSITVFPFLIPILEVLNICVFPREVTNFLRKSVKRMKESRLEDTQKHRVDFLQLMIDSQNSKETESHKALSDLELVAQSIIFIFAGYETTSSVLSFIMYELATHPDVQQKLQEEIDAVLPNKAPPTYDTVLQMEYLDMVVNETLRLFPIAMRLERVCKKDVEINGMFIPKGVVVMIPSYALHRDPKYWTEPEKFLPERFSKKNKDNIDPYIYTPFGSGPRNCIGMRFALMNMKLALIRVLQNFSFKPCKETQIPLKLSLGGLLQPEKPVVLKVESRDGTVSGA
Cytochrome P450 2C19 (Homo sapiens), sequence (P33261 whole entry, looked up): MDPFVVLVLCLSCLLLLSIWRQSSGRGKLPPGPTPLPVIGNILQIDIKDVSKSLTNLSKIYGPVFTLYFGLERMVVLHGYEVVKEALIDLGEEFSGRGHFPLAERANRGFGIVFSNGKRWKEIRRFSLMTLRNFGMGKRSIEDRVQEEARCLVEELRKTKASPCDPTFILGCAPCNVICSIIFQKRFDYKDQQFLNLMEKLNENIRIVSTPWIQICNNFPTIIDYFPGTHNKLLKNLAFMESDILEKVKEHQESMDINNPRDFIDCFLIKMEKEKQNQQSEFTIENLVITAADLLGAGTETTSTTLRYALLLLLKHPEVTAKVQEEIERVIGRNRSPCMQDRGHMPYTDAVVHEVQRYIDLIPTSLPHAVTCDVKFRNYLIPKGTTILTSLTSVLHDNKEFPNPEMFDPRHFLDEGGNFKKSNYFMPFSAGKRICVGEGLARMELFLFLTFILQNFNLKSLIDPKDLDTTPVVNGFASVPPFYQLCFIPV

On to `COC(=O)CCC(=O)OC1(C)C(=O)C=C2C=C(C3CC3)N(Cc3ccc(OC)cc3)C=C2C1=O` (stereo unspecified), for which the Potency result in [1], in [2], in assay [3], in assay [4] and in [5] was “inactive” each time.
For the molecule `CC(=O)C1=C(C)N(Cc2ccco2)C(=O)NC1c1ccccc1` (stereo unspecified), the Potency result in assay [1], in assay [2], in [3], in assay [4] and in assay [5] was “inactive” each time.
With `COC(=O)C1=C(C)N(Cc2ccccc2)C(=O)NC1c1cccc(C(F)(F)F)c1` (stereo unspecified), the Potency result in assay [1], in assay [2], in assay [3], in assay [4] and in assay [5] was “inactive” each time.
As to `CC(C)CON=C1C[C@@H](O)[C@@H](O)[C@@H]2[C@H]3C(=O)N(C[C@@H]4CCCO4)C(=O)[C@@H]3CC[C@@H]12`, the Potency result in [1], in assay [2], in [3], in [4] and in [5] was “inactive” throughout.
`CCCNC(=O)OC[C@H]1O[C@H](CCON=C2[C@H]3CCn4c(=O)n(-c5ccccc5)c(=O)n4[C@@H]3[C@H](O)[C@@H]3O[C@H]23)C=C[C@H]1Oc1ccc(OC)cc1`: the Potency result in assay [1], in assay [2], in assay [3], in assay [4] and in assay [5] was “inactive” in each case.
As to `COC(=O)[C@H](COC(C)(C)C)NC(=O)O[C@@H]1C(=O)c2ccc(OC)cc2O[C@H]1c1ccc2c(c1)OCO2`, the Potency entry in assay [1], in assay [2], in [6], in [4] and in assay [5] was “inactive” in each case.
As to `O=C(C=Cc1ccccc1)N1CCC[C@H]1CO`, the Potency entry in [1], in assay [2], in [3], in assay [4] and in [5] was “inactive” each time.
As for `COc1ccc(C(=O)CC(=O)c2c(O)cc(OC)cc2OC)cc1`, the activity change, negative = inhibition in [7] was -6.49% [at 11.4 µM]. The activity change, positive = activation in assay [8] is -41.2% [at 11.4 µM]. For the same molecule, the Potency in assay [9] is 1260 nM (active); in [10], 398 nM (active). The Potency entry in assay [1], in [2], in [6], in [4] and in assay [5] was “inactive” throughout.
As for `CCOC(=O)c1c(C(=O)OCC)c2c3ccccc3cc(C)n2c1C(=O)OC`, the Potency entry in assay [1], in [2], in [3], in assay [4] and in [5] was “inactive” throughout.
For `C=CC1=C2C=C(C3CC3)N(CCOC)C=C2C(=O)C(C)(OC(=O)c2ccco2)C1=O` (stereo unspecified), the Potency result in assay [1], in assay [2], in assay [3], in [4] and in [5] was “inactive” in each case.
For the molecule `O=C1CCC=C1C(O)CCc1ccccc1` (stereo unspecified), the Potency entry in assay [1], in assay [2], in assay [3] and in assay [5] was “inactive” each time.
As for `C#CCN1C(=O)CC[C@@]23C1=NC(C(=O)OC)=C(C(=O)OC)[C@@H]2N(CC=C(C)C)c1ccccc13`, the Potency entry in assay [1], in assay [2], in [3] and in assay [5] was “inactive” each time.
For the molecule `CCOC(=O)CN1C(=O)NC(c2ccc(Br)cc2)C(C(=O)OC)=C1C` (stereo unspecified), the Potency entry in [1], in assay [2], in assay [3], in assay [4] and in assay [5] was “inactive” each time.
For the molecule `CCCCCCCC1=Cc2ccc(F)cc2C(C(C(C)=O)C(=O)OC)N1C(=O)OC` (stereo unspecified), the Potency result in assay [1], in assay [2], in [3] and in [5] was “inactive” in each case.
For `C[C@@H]1C=CCC(=O)N[C@@H](c2ccccc2)[C@H](C)C=CCC(=O)N[C@@H]1c1ccccc1`, the Potency result in assay [1], in [2], in assay [3], in assay [4] and in assay [5] was “inactive” throughout.
Consider `C#CCCCON=C1C[C@@H](O)[C@@H](O)[C@@H]2[C@H]3C(=O)N(C(C)(C)C)C(=O)[C@@H]3CC[C@H]12`, for which the Potency result in assay [1], in [2], in assay [3], in assay [4] and in assay [5] was “inactive” throughout.
On to `CCN(CC)CC(O)CN1CCCCc2nc(C)c(C)cc21` (stereo unspecified), for which the Potency entry in assay [1], in assay [2], in assay [3], in [4] and in [5] was “inactive” each time.
Consider `C#CCCCON=C1C[C@@H](O)[C@H](O)[C@H]2[C@@H]3C(=O)N(C4CCCCC4)C(=O)[C@@H]3CC[C@@H]12`, for which the Potency entry in assay [1], in assay [2], in assay [3], in assay [4] and in assay [5] was “inactive” each time.
For the molecule `COC(=O)[C@H](COC(C)(C)C)NC(=O)O[C@@H]1C(=O)c2cc(OC)ccc2O[C@H]1c1cccc(OC)c1`, the Potency entry in [1], in assay [2], in [3], in assay [4] and in [5] was “inactive” each time.
For `O=C1[C@H]2[C@@H]3[C@@H](O)[C@H](O)CC(=NOCc4ccccc4)[C@H]3CC[C@H]2C(=O)N1C1CCCCC1`, the Potency result in [1], in assay [2], in assay [3], in [4] and in assay [5] was “inactive” throughout.
`COC(=O)C1=C(C)C(=O)[C@]2(O)c3ccccc3N(C)[C@]12C`: the Potency entry in [1], in [2], in assay [3], in assay [4] and in assay [5] was “inactive” each time.
On to `COCCN1C(=O)CC[C@@]23C1=NC(C(=O)OC)=C(C(=O)OC)[C@@H]2N(CC=C(C)C)c1ccccc13`, for which the Potency result in assay [1], in [2], in assay [3], in assay [4] and in assay [5] was “inactive” throughout.
Take `CCCCC1=CC2=CC(=O)C(C)(O)C(=O)C2=CO1` (stereo unspecified): the Potency entry in assay [1], in [2], in assay [3], in assay [4] and in assay [5] was “inactive” in each case.
As for `CC(CCC(=O)OC[C@H]1O[C@H](C#Cc2ccccc2)C=C[C@H]1Oc1ccc(C)cc1)=NO[C@@H](C)CN1CCCCc2nc(C)c(C)cc21`, the Potency entry in assay [1], in assay [2], in assay [3], in [4] and in assay [5] was “inactive” in each case.
`COCC=CC1=CC2=CC(=O)C(C)(OC(=O)c3cnc4ccccc4n3)C(=O)C2=CN1Cc1ccccc1` (stereo unspecified): the Potency entry in [1], in assay [2], in assay [3], in assay [4] and in assay [5] was “inactive” each time.
Regarding `CCN1C(=O)[C@@H]2[C@H]3[C@H](O)[C@H](O)CC(=NNC(=O)OCc4ccccc4)[C@@H]3CC[C@H]2C1=O`, the Potency entry in assay [1], in assay [2], in [3], in [4] and in assay [5] was “inactive” throughout.
